About 83,000 compounds went through this panel and 20% of them were active in at least one assay; those are over-represented in the sample as a whole.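 Results are percent growth after 48 hours of single-concentration exposure. 100 means growth as in untreated cells, lower positive values show inhibition; negative values down to -100 show cell death.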 Unmarked numbers belong to inactive results. Activity calls are given as the source filed them. Rule for the calls: active = growth percent below 10; inactive = the rest.
Tests used:
Assay in all cases: NCI-60 one-dose screen, 48 h (100 = growth as untreated, 0 = no growth, -100 = all killed)
Conditions in all cases: 10 µM unless noted
NCI-H23 lung = test system: NCI-H23 lung
NCI-H226 lung = test system: NCI-H226 lung
NCI-H322M lung = test system: NCI-H322M lung
HOP-62 NSCLC = test system: HOP-62 NSCLC
NCI-H460 lung = test system: NCI-H460 lung
HOP-92 NSCLC = test system: HOP-92 NSCLC
NCI-H522 lung = test system: NCI-H522 lung
A549/ATCC NSCLC = test system: A549/ATCC NSCLC
786-0 renal = test system: 786-0 renal
COLO 205 colon = test system: COLO 205 colon
DU-145 prostate = test system: DU-145 prostate
K-562 leukemia = test system: K-562 leukemia
MALME-3M melanoma = test system: MALME-3M melanoma
MDA-MB-231 breast = test system: MDA-MB-231 breast
RXF 393 renal = test system: RXF 393 renal
SF-268 CNS = test system: SF-268 CNS
SF-295 CNS = test system: SF-295 CNS
SF-539 CNS = test system: SF-539 CNS
UACC-257 melanoma = test system: UACC-257 melanoma
M14 melanoma = test system: M14 melanoma

SMILES	growth (NCI-H23 lung)	growth (NCI-H226 lung) [%]	growth (NCI-H322M lung) [%]	growth (HOP-62 NSCLC) [%]	growth (NCI-H460 lung)	growth (HOP-92 NSCLC)	growth (NCI-H522 lung)	growth (A549/ATCC NSCLC) [%]	growth (786-0 renal)	growth (COLO 205 colon)	growth (DU-145 prostate) [%]	growth (K-562 leukemia)	growth (MALME-3M melanoma)	growth (MDA-MB-231 breast) [%]	growth (RXF 393 renal)	growth (SF-268 CNS) [%]	growth (SF-295 CNS) [%]	growth (SF-539 CNS) [%]	growth (UACC-257 melanoma) [%]	growth (M14 melanoma)
Nc1nc2c(c(=O)[nH]1)C(c1ccc3c(c1)OCO3)C=C(C(=O)O)N2 (stereo not given)	109%	115	114	115	110%	117%	106%	99.2	98.3%	119%	112	99.7%	101%	121	120%	112	94.2	101	97	112%
C=C1C(=O)O[C@H]2[C@H]1CC/C(COC(=O)N[C@H](Cc1c[nH]c3ccccc13)C(=O)OC)=C\CC[C@@]1(C)O[C@@H]21	68.8%	85.6	86.3	64.6	64%	3.25% (active)	-71.4% (active)	82.4	-56.3% (active)	-36.2% (active)	40.9	7.14% (active)	4.76% (active)	26.8	-25.5% (active)	72.6	91.9	11.6	63.7	44.1%
CC(=O)Nc1cc(F)cc(C(F)(F)F)c1Cl	92.2%	91	98.7	99.3	98.6%	93.7%	100%	103	94.3%	109%	108	112%	100%	110	89.4%	98.2	102	97.6	103	99.2%
Fc1ccc2c(c1)c(-c1nc(-c3c[nH]c4ncccc34)cs1)cn2CCCN1CCCCC1	84.9%	80	80.6	65.3	13%	45.4%	94.3%	65.7	61.9%	-73.1% (active)	66.7	-58.8% (active)	49.8%	55.3	69.4%	66.6	93.2	61.4	100	-81% (active)
Cc1cc(N2CCCCC2)nc(N(CCNc2ccnc3cc(Cl)ccc23)Cc2ccco2)n1	9.31% (active)	80.1	68.9	24.3	8.11% (active)	52%	19.1%	36.6	23.4%	-13.7% (active)	46.4	2.04% (active)	40.2%	32.9	33.3%	60.7	48.7	30.7	88	9.4% (active)
COc1cc2c(cc1-c1c(C)noc1C)ncc1nc(C3CCCCC3)n([C@@H](C)COC(F)F)c12	56.8%	55.5	41.9	28.6	53%	27.7%	26.2%	33.2	42.8%	9.21% (active)	61	24.2%	72.1%	41	52.2%	55.6	45.3	31.6	28.2	34.7%
Cn1cc(-c2csc(-c3cn(CCCN4CCCCC4)c4ccc(F)cc34)n2)c2cccnc21	89.2%	91.6	86.8	99.3	96.1%	49%	103%	92.2	40.3%	98.9%	98	0.833% (active)	-43% (active)	64.2	64.9%	89	99.9	83.6	70.6	-73.4% (active)
